Results taken from the supplement of paper PMC9399229.
Where a name gives a salt, the structure may show the parent alone. Over roughly 1,900 compounds, “relative cell viability (CellTiter-Glo), compound plus cabozantinib, relative to the cabozantinib arm (arm median 1.05; reference not stated)” has its median near 1.1; the lowest 2% begin near 0.15. The sample holds the lowest values, similar compounds and a random draw of the others, so the mix is not that of the screen.

What follows are molecules tested on Hep3B (assay: relative cell viability (CellTiter-Glo), compound plus cabozantinib, relative to the cabozantinib arm (arm median 1.05; reference not stated) (fraction); higher = more viable cells (less growth inhibition)). Details: cabozantinib 2 µM; 4 days.

Row | Compound | relative cell viability
1 | CCCCCCCCCCCCCCCCO [1-Hexadecanol] | 1.14
2 | C[C@@H](Nc1cc(F)cc(F)c1)c1cc(C(=O)N(C)C)cc2c(=O)cc(N3CCOCC3)oc12 | 0.998
3 | COc1ccc(Cn2ccc3ccc(C(=O)NO)cc32)cc1 | 0.91
4 | CCN(CC)Cc1ccc2cc(COC(=O)Nc3ccc(C(=O)NO)cc3)ccc2c1 [Givinostat (ITF2357)] | 0.109
5 | CCN(CC)CCNC(=O)c1ccc(N)cc1 [Procainamide HCl] | 0.947
6 | CN(C)C(=S)NN=C(c1ccccn1)c1ccccn1 | 0.15
7 | COc1cc(NC(=O)c2ccccn2)ccc1Cl | 1.05
8 | CCOC(=O)[C@H](CCc1ccccc1)N[C@@H](C)C(=O)N1CCC[C@H]1C(=O)O [Enalapril Maleate] | 1.15
9 | CC#CC(=O)N1CC[C@@H](n2c(=O)n(-c3ccc(Oc4ccccc4)cc3)c3c(N)ncnc32)C1 | 1.07
10 | COC(=O)CC[C@H](NC(=O)[C@H](CC(=O)OC)NC(=O)OCc1ccccc1)C(=O)N[C@H](C(=O)N[C@@H](CC(=O)OC)C(=O)CF)C(C)C | 1.09
11 | CCCCC(=O)N(Cc1ccc(-c2ccccc2-c2nnn[nH]2)cc1)[C@H](C(=O)O)C(C)C [Valsartan] | 1.2
12 | COc1ccc(-c2nc(N3CCOCC3)c3sc(CN(C)c4ncc(C(=O)NO)cn4)cc3n2)cn1 | 0.181
13 | Cn1cnc2c(F)c(Nc3ccc(Br)cc3Cl)c(C(=O)NOCCO)cc21 [Selumetinib (AZD6244)] | 0.616
14 | Cc1cc(Nc2ncc(Cl)c(Nc3ccccc3S(=O)(=O)C(C)C)n2)c(OC(C)C)cc1C1CCNCC1 | 0.122
15 | COc1cc(N2CCC(N3CCN(C)CC3)CC2)ccc1Nc1ncnc(Nc2ccccc2S(=O)(=O)C(C)C)n1 | 1.09
16 | NC(=S)N/N=C/c1ncccc1N [Triapine] | 1.02
17 | CC(=O)Nc1nc2c(Oc3cc(-c4ccc(C(F)(F)F)cc4)ncn3)cccc2s1 | 1.04
18 | CN[C@H]1CN(c2ccc3c(=O)c(C(=O)O)cn(-c4nccs4)c3n2)C[C@@H]1OC [Voreloxin (SNS-595)] | 0.968
19 | CC/C(=C(\c1ccc(O)cc1)c1ccc(OCCNC)cc1)c1ccccc1 [Endoxifen HCl] | 1.15
20 | Oc1cc(O)c(Cl)cn1 [Gimeracil] | 1
21 | CNC(CC(=O)O)C(=O)O [NMDA (N-Methyl-D-aspartic acid)] | 1.15
22 | CO[C@H]1/C=C/O[C@@]2(C)Oc3c(C)c(O)c4c(O)c(c5c(nc6cc(C)ccn65)c4c3C2=O)NC(=O)/C(C)=C\C=C\[C@H](C)[C@H](O)[C@@H](C)[C@@H](O)[C@@H](C)[C@H](OC(C)=O)[C@@H]1C [Rifaximin] | 0.91
23 | C=CCc1cc(OC)c(O)c(C(=O)NCCO)c1 [Alibendol] | 0.982

Row | Compound | relative cell viability
24 | CC1(C)CC[C@]2(C(=O)O)CC[C@]3(C)C(=CC[C@@H]4[C@@]5(C)CC[C@H](O)C(C)(C)[C@@H]5CC[C@]43C)[C@@H]2C1 [Oleanolic Acid] | 1.14
25 | C=C1C(=O)[C@]23[C@H](O)[C@H]1CC[C@H]2[C@@]12CO[C@]3(O)[C@@H](O)[C@@H]1C(C)(C)CC[C@@H]2O [Oridonin] | 1.11
26 | Cc1csc(-c2nnc(Nc3ccc(Oc4ncccc4-c4ccnc(N)n4)cc3)c3ccccc23)c1 | 1
27 | CCCNC(=O)Nc1ccc(Oc2ncnc3cc(OC)c(OC)cc23)cc1Cl | 1.14
28 | CCOc1cc2ncc(C#N)c(Nc3ccc(F)c(Cl)c3)c2cc1NC(=O)/C=C/CN(C)C [Pelitinib (EKB-569)] | 0.9
29 | CC(=O)C1=C(O)C=C2Oc3c(C(C)=O)c(O)c(C)c(O)c3C2(C)C1=O (single isomer, unassigned; (+)) [(+)-Usniacin] | 1.11
30 | C[C@H]1Oc2cc(cnc2N)-c2c(nn(C)c2C#N)CN(C)C(=O)c2ccc(F)cc21 | 1.14
31 | C[C@@H](O)[C@H]1C(=O)N2C(C(=O)O)=C(S[C@@H]3CN[C@H](C(=O)N(C)C)C3)[C@H](C)[C@H]12 [Meropenem] | 1.17
32 | CC[C@@]1(O)C(=O)OCc2c1cc1n(c2=O)Cc2cc3cc(O)ccc3nc2-1 [(S)-10-Hydroxycamptothecin] | 0.137
33 | CC[C@@]1(O)C(=O)OCc2c1cc1n(c2=O)Cc2cc3c(CN(C)C)c(O)ccc3nc2-1 [Topotecan HCl] | 0.556
34 | CCc1c2c(nc3ccc(O)cc13)-c1cc3c(c(=O)n1C2)COC(=O)[C@]3(O)CC | 0.176
35 | CC(C)(C(=O)NCC(F)(F)C(F)(F)F)C(=O)N[C@@H]1C(=O)Nc2ccccc2-c2ccccc21 | 1.04
36 | C[C@]12C=CC(=O)N[C@@H]1CC[C@@H]1[C@@H]2CC[C@]2(C)[C@@H](C(=O)Nc3cc(C(F)(F)F)ccc3C(F)(F)F)CC[C@@H]12 [Dutasteride] | 1.12
37 | O=C(COc1ccc(C(=O)c2ccccc2)cc1)NC1CCN(Cc2ccccc2)CC1 [AdipoRon] | 1.06
38 | Cc1[nH]nc2ccc(-c3cncc(OC[C@@H](N)Cc4ccccc4)c3)cc12 | 0.11
39 | O=C(O)Cc1cc(I)c(Oc2ccc(O)c(I)c2)c(I)c1 [Tiratricol] | 0.888
40 | CSc1nc2cc(Cl)c(Oc3cccc(Cl)c3Cl)cc2[nH]1 [Triclabendazole] | 1.14
41 | O=C(/C=C\n1cnc(-c2cc(C(F)(F)F)cc(C(F)(F)F)c2)n1)N1CC(F)(F)C1 | 0.32
42 | CC12CC3CC(C)(C1)CC(N)(C3)C2 [Memantine HCl] | 1.1
43 | O=C(C=Cc1ccccc1)NC(NC(=S)Nc1ccc(Cl)cc1)C(Cl)(Cl)Cl (configuration not stated) | 1.14
44 | Cn1cc(/C=C/C(=O)c2cccc(F)c2)cc1/C=C/C(=O)NO | 1.19
45 | O=C(/C=C/c1cccc(S(=O)(=O)Nc2ccccc2)c1)NO [Belinostat (PXD101)] | 0.149
46 | COC(=O)N[C@H](C(=O)N[C@@H](Cc1ccccc1)[C@@H](O)CN(Cc1ccc(-c2ccccn2)cc1)NC(=O)[C@@H](NC(=O)OC)C(C)(C)C)C(C)(C)C [Atazanavir Sulfate] | 0.969

Row | Compound | relative cell viability
47 | Fc1cc(-c2cccc3ncc(-c4cnn(C5CCNCC5)c4)nc23)cc(F)c1CN1CCOCC1 | 1.11
48 | CCOC(=O)C1=C(C)NC(C)=C(C(=O)OC)C1c1cccc(Cl)c1Cl (configuration not stated) [Felodipine] | 1.11
49 | CN1CCN2c3ncccc3Cc3ccccc3C2C1 (configuration not stated) [Mirtazapine] | 1.01
50 | O=C(O[C@H]1CN2CCC1CC2)N1CCc2ccccc2[C@@H]1c1ccccc1 [Solifenacin succinate] | 1.11
51 | O=C1NC(=O)[C@@H](c2cn3c4c(cccc24)CCC3)[C@@H]1c1c[nH]c2ccccc12 [Tivantinib (ARQ 197)] | 0.835
52 | CC(C)n1c(/C=C/C(O)CC(O)CC(=O)O)c(-c2ccc(F)cc2)c2ccccc21 (configuration not stated) [Fluvastatin Sodium] | 1.14
53 | CC[C@H]1[C@@H](O)[C@@H]2[C@H](CC[C@]3(C)[C@@H]([C@H](C)CCC(=O)O)CC[C@@H]23)[C@@]2(C)CC[C@@H](O)C[C@@H]12 [Obeticholic Acid] | 1.12
54 | COc1ccc(-c2ccc3c(N4CCOCC4)nc(N4C[C@@H](C)O[C@@H](C)C4)nc3n2)cc1CO | 0.773
55 | COc1ccc(C[C@H](N)C(=O)N[C@H]2[C@@H](O)[C@H](n3cnc4c(N(C)C)ncnc43)O[C@@H]2CO)cc1 [Puromycin 2HCl] | 0.0197
56 | COc1nc(N)nc2c1ncn2[C@@H]1O[C@H](CO)[C@@H](O)[C@@H]1O [Nelarabine] | 1.17
57 | CNc1ncnc2c1ncn2[C@@H]1O[C@H](CO)[C@@H](O)[C@H]1O [N6-methyladenosine (m6A)] | 1.21
58 | S=C(NCc1ccc2c(c1)OCO2)N1CCN(c2ncnc3c2oc2ccccc23)CC1 [Amuvatinib (MP-470)] | 1.03
59 | C=CC(=O)Nc1cccc(Sc2nc(Nc3ccc(N4CCN(C)CC4)cc3)ncc2Cl)c1 | 0.747
60 | Cc1cnc(Nc2ccc(N3CCN(C)CC3)cc2)nc1Nc1cccc(S(=O)(=O)NC(C)(C)C)c1 | 0.281
61 | C=CCn1c(=O)c2cnc(Nc3ccc(N4CCN(C)CC4)cc3)nc2n1-c1cccc(C(C)(C)O)n1 | 0.144
62 | C=CC(=O)Nc1ccc2ncnc(Nc3ccc(OCc4cccc(F)c4)c(Cl)c3)c2c1 | 0.775
63 | CCCc1ccc(OCC(=O)N(Cc2nc(-c3cccnc3)no2)C(C)C)cc1 | 1.16
64 | C#C[C@]1(O)CC[C@H]2[C@@H]3CCC4=CC(=O)CC[C@@H]4[C@H]3CC[C@@]21C [Norethindrone] | 1.06
65 | CC1(C)S[C@@H]2[C@H](NC(=O)[C@H](N)c3ccccc3)C(=O)N2[C@H]1C(=O)O [Ampicillin sodium] | 1.16
66 | CC1(C)S[C@@H]2[C@H](NC(=O)[C@H](N)c3ccccc3)C(=O)N2[C@H]1C(=O)O [Ampicillin Trihydrate] | 1.08
67 | O=C(O)CCCc1c[nH]c2ccccc12 [3-Indolebutyric acid (IBA)] | 1.07
68 | O=C(/C=C/c1ccc(CN(CCO)CCc2c[nH]c3ccccc23)cc1)NO [LAQ824 (Dacinostat)] | 0.11
69 | OCc1c[nH]c2ccccc12 [Indole-3-carbinol] | 1.11

Row | Compound | relative cell viability
70 | OC[C@H]1O[C@H](O[C@]2(CCl)O[C@H](CCl)[C@@H](O)[C@@H]2O)[C@H](O)[C@@H](O)[C@H]1Cl [Sucralose] | 1.05
71 | CN1CCC(CNc2ccc3ncc(-c4cccc(OC(F)(F)F)c4)n3n2)CC1 [SGI-1776 free base] | 0.976
72 | COc1cccc2c1c(O)c(C(=O)N(C)c1ccc(C(F)(F)F)cc1)c(=O)n2C [Tasquinimod] | 1.19
73 | Cc1cccc(-c2nn3c(c2-c2ccnc4ccc(C(N)=O)cc24)CCC3)n1 | 0.91
74 | CC(=O)OCOC(=O)CN(CC(=O)OCOC(C)=O)c1ccccc1OCCOc1ccccc1N(CC(=O)OCOC(C)=O)CC(=O)OCOC(C)=O | 1.22
75 | CCc1cc(Nc2nccc(-c3c(-c4ccc(OC)c(C(=O)Nc5c(F)cccc5F)c4)nc4ccccn34)n2)c(OC)cc1N1CCC(N2CCN(S(C)(=O)=O)CC2)CC1 | 1.32
76 | CCOC(=O)C1=C(N)Oc2ccc(Br)cc2C1C(C#N)C(=O)OCC (configuration not stated) | 1.02
77 | CC(C(=O)O)c1ccc(C(=O)c2cccs2)cc1 (configuration not stated) [Suprofen] | 1.11
78 | COc1ccc(C[C@H](NC(=O)[C@H](C)NC(=O)CN2CCOCC2)C(=O)N[C@@H](Cc2ccccc2)C(=O)[C@@]2(C)CO2)cc1 | 0.23
79 | O=C(O)c1cc(C(F)(F)F)ccc1N1CC[C@H](OCc2ccccn2)C1 | 0.958
80 | CCN1C[C@H](C)n2c(c(O)c3c(=O)n(Cc4ccc(F)c(Cl)c4)nc(C(=O)NC)c32)C1=O | 1.14
81 | Cc1cccc(C)c1NC(=O)C1CCCCN1C (configuration not stated) [Mepivacaine HCl] | 1.03
82 | COc1ccc(S(=O)(=O)N(CCO)c2ccccc2CN(C)C/C=C/c2ccc(Cl)cc2)cc1 [KN-93 Phosphate] | 1.14
83 | CC(C)C(=O)Oc1ccc(CO)cc1[C@H](CCN(C(C)C)C(C)C)c1ccccc1 [Fesoterodine Fumarate] | 1.1
84 | C[C@@H](CN1CC(=O)NC(=O)C1)N1CC(=O)NC(=O)C1 [Dexrazoxane HCl (ICRF-187, ADR-529)] | 1.1
85 | CN1CCN(CCOc2cc(OC3CCOCC3)c3c(Nc4c(Cl)ccc5c4OCO5)ncnc3c2)CC1 [Saracatinib (AZD0530)] | 1.09
86 | Cn1cc(/C=C2\C(=O)Nc3cccnc32)c2ccccc21 | 1
87 | CC(=O)S[C@@H]1CC2=CC(=O)CC[C@]2(C)[C@H]2CC[C@@]3(C)[C@@H](CC[C@@]34CCC(=O)O4)[C@H]12 [Spironolactone] | 1.1
88 | Cn1c(=O)c2c(ncn2CC(O)CO)n(C)c1=O (configuration not stated) [Dyphylline] | 1.22
89 | Cn1c(=O)c(F)c(Nc2ccc(I)cc2F)c2c(=O)n(C[C@@H](O)CO)cnc21 | 0.14
90 | COc1cc(F)c(F)c(Nc2ccc(I)cc2F)c1NS(=O)(=O)C1(C[C@H](O)CO)CC1 [Refametinib (RDEA119, Bay 86-9766)] | 0.196
91 | CC1=C(C(=O)OC2CCCCC2)C(c2ccc([N+](=O)[O-])cc2)C2=C(CC(C)(C)CC2=O)N1 (configuration not stated) | 1.31
92 | Cc1c(OCC(F)(F)F)ccnc1C[S+]([O-])c1nc2ccccc2[nH]1 (configuration not stated) [Lansoprazole] | 1.2
